# Data reported in the supplement of paper PMC10037445.
# In all, about 2,900 compounds were measured (“NF-kB SEAP reporter activity, fold change vs agonist alone”: median about 0.99, highest 2% from about 2.6 on). The full list was thinned out, with the highest values kept by preference.
# Key:
# [1] = system: RAW-Dual; test: NF-kB SEAP reporter activity, fold change vs agonist alone; cytotoxicity flag (confluency mask): not cytotoxic; higher = enhanced NF-kB activity
# Summary of the method: (§1)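 After 50 nL of library stock was delivered by pin tool to RAW-Dual macrophages (50,000 cells/well, DMEM, 384-well plates), a PRR agonist was added 1 h later and the plates were kept at 37 °C, 5% CO2. Twenty hours later, IRF was read from supernatant by QuantiLuc luminescence and NF-κB by QuantiBlue absorbance at 620 nm. Reporter activity is stated as fold change over agonist-alone wells. Wells with IncuCyte confluency under 70% of agonist controls in both mask sets were counted as cytotoxic.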
# [2] = system: RAW-Dual; test: NF-kB SEAP reporter activity, fold change vs agonist alone; higher = enhanced NF-kB activity
# Summary of the method: as §1
# [3] = system: RAW-Dual; test: NF-kB SEAP reporter activity, fold change vs agonist alone; cytotoxicity flag (confluency mask): cytotoxic (confluency <70% of control); higher = enhanced NF-kB activity
# Summary of the method: as §1
# [4] = agonist: ODN 1826 (TLR9) 0.5 ug/mL
# [5] = agonist: Pam2CSK4 (TLR2/6) 0.1 ug/mL
# [6] = agonist: Pam3CSK4 (TLR2/1) 0.1 ug/mL
# [7] = library stock concentration (final ~1000-fold dilution): 10 mM, cytotoxicity flag (confluency mask): not cytotoxic, agonist: Imiquimod (TLR7) […]
# [8] = library stock concentration (final ~1000-fold dilution): 10 mM, cytotoxicity flag (confluency mask): not cytotoxic, agonist: MPLA (TLR4) […]
# [9] = library stock concentration (final ~1000-fold dilution): 10 mM, cytotoxicity flag (confluency mask): cytotoxic (confluency <70% of control), agonist: Imiquimod (TLR7) […]
# [10] = library stock concentration (final ~1000-fold dilution): 10 mM, cytotoxicity flag (confluency mask): cytotoxic (confluency <70% of control), agonist: MPLA (TLR4) […]
# [11] = library stock concentration (final ~1000-fold dilution): 10 mM water, cytotoxicity flag (confluency mask): not cytotoxic, agonist: Imiquimod (TLR7) […]
# [12] = library stock concentration (final ~1000-fold dilution): 10 mM water, cytotoxicity flag (confluency mask): not cytotoxic, agonist: MPLA (TLR4) […]
structure (smiles),measurement,setting,value
COc1ccccc1N1CCN(CCCNc2cc(=O)n(C)c(=O)n2C)CC1.Cl (library stock concentration (final ~1000-fold dilution): 10 mM),NF-kB SEAP reporter activity,[1]; agonist: LPS (TLR4) 0.1 ug/mL,1.02
same,NF-kB SEAP reporter activity,[1]; [4],0.978
same,NF-kB SEAP reporter activity,[1]; [5],1.06
same,NF-kB SEAP reporter activity,[1]; [6],1.17
COc1ccccc1S(=O)(=O)Nc1ccc2c(c1)CN(C)C(=O)N2,NF-kB SEAP reporter activity,[2]; [7],2.14
same,NF-kB SEAP reporter activity,[2]; [8],2.51
COc1ccccc1N1CCN(CCCNc2cc(=O)n(C)c(=O)n2C)CC1.Cl,NF-kB SEAP reporter activity,[2]; [7],1.18
same,NF-kB SEAP reporter activity,[2]; [8],0.935
COc1ccccc1S(=O)(=O)Nc1ccc2c(c1)CN(C)C(=O)N2 (library stock concentration (final ~1000-fold dilution): 10 mM),NF-kB SEAP reporter activity,[1]; agonist: LPS (TLR4) 0.1 ug/mL,3.81
same,NF-kB SEAP reporter activity,[1]; [4],2.25
same,NF-kB SEAP reporter activity,[1]; [5],0.457
same,NF-kB SEAP reporter activity,[1]; [6],1.4
COc1cc2c(cc1NS(=O)(=O)c1ccc(Br)cc1C)n(C)c(=O)n2C,NF-kB SEAP reporter activity,[2]; [7],0.973
same,NF-kB SEAP reporter activity,[2]; [8],1.39
CN1C(=N)NC(C)(c2cc(NC(=O)c3ccc(F)cn3)ccc2F)CS1(=O)=O (stereo not drawn) (library stock concentration (final ~1000-fold dilution): 10 mM),NF-kB SEAP reporter activity,[1]; agonist: LPS (TLR4) 0.1 ug/mL,0.906
same,NF-kB SEAP reporter activity,[1]; [4],0.673
same,NF-kB SEAP reporter activity,[1]; [5],0.747
same,NF-kB SEAP reporter activity,[1]; [6],0.657
CN1C(=N)NC(C)(c2cc(NC(=O)c3ccc(F)cn3)ccc2F)CS1(=O)=O (stereo not drawn),NF-kB SEAP reporter activity,[2]; [7],0.847
same,NF-kB SEAP reporter activity,[2]; [8],0.931
O=C(CCCCCN1C(=O)c2cccc3cccc(c23)C1=O)NO (library stock concentration (final ~1000-fold dilution): 10 mM),NF-kB SEAP reporter activity,[3]; agonist: LPS (TLR4) 0.1 ug/mL,3.67
same,NF-kB SEAP reporter activity,[3]; [4],2.57
same,NF-kB SEAP reporter activity,[3]; [5],1.28
same,NF-kB SEAP reporter activity,[3]; [6],2.06
COc1ccc(-n2c(SCCCN3C(=O)c4cccc5cccc(c45)C3=O)nnc2-c2ccncc2)cc1 (library stock concentration (final ~1000-fold dilution): 10 mM),NF-kB SEAP reporter activity,[1]; agonist: LPS (TLR4) 0.1 ug/mL,2.06
same,NF-kB SEAP reporter activity,[1]; [4],1.17
same,NF-kB SEAP reporter activity,[1]; [5],1.3
same,NF-kB SEAP reporter activity,[1]; [6],2.18
O=C(O)CN1C(=O)c2cccc3cccc(c23)C1=O (library stock concentration (final ~1000-fold dilution): 10 mM),NF-kB SEAP reporter activity,[1]; agonist: LPS (TLR4) 0.1 ug/mL,0.89
same,NF-kB SEAP reporter activity,[1]; [4],0.942
same,NF-kB SEAP reporter activity,[1]; [5],1.03
same,NF-kB SEAP reporter activity,[1]; [6],1.06
O=C(O)CN1C(=O)c2cccc3cccc(c23)C1=O,NF-kB SEAP reporter activity,[2]; [7],0.931
same,NF-kB SEAP reporter activity,[2]; [8],1.03
COc1ccc(-n2c(SCCCN3C(=O)c4cccc5cccc(c45)C3=O)nnc2-c2ccncc2)cc1,NF-kB SEAP reporter activity,[2]; [7],1.08
same,NF-kB SEAP reporter activity,[2]; [8],1.32
O=C(CCCCCN1C(=O)c2cccc3cccc(c23)C1=O)NO,NF-kB SEAP reporter activity,[2]; [9],1.51
same,NF-kB SEAP reporter activity,[2]; [10],2.33
CCCCCOc1ccc(-c2ccc(-c3ccc(C(=O)NC4CC(O)C(O)NC(=O)C5C(O)C(C)CN5C(=O)C(C(C)O)NC(=O)C(C(O)C(O)c5ccc(O)cc5)NC(=O)C5CC(O)CN5C(=O)C(C(C)O)NC4=O)cc3)cc2)cc1 (stereo not drawn),NF-kB SEAP reporter activity,[2]; [9],1.67
same,NF-kB SEAP reporter activity,[2]; [10],2.43
CCCCCOc1ccc(-c2cc(-c3ccc(C(=O)NC4CC(O)C(O)NC(=O)C5C(O)C(C)CN5C(=O)C(C(O)CC(N)=O)NC(=O)C(C(O)C(O)c5ccc(O)c(OS(=O)(=O)O)c5)NC(=O)C5CC(O)CN5C(=O)C(C(C)O)NC4=O)cc3)no2)cc1 (stereo not drawn) (library stock concentration (final ~1000-fold dilution): 10 mM water),NF-kB SEAP reporter activity,[1]; agonist: LPS (TLR4) 0.1 ug/mL,1.2
same,NF-kB SEAP reporter activity,[1]; [4],1.05
same,NF-kB SEAP reporter activity,[1]; [5],0.968
same,NF-kB SEAP reporter activity,[1]; [6],1.09
CCCCCOc1ccc(-c2ccc(-c3ccc(C(=O)NC4CC(O)C(O)NC(=O)C5C(O)C(C)CN5C(=O)C(C(C)O)NC(=O)C(C(O)C(O)c5ccc(O)cc5)NC(=O)C5CC(O)CN5C(=O)C(C(C)O)NC4=O)cc3)cc2)cc1 (stereo not drawn) (library stock concentration (final ~1000-fold dilution): 10 mM),NF-kB SEAP reporter activity,[3]; agonist: LPS (TLR4) 0.1 ug/mL,3.72
same,NF-kB SEAP reporter activity,[3]; [4],0.545
same,NF-kB SEAP reporter activity,[3]; [5],1.28
same,NF-kB SEAP reporter activity,[3]; [6],1.42
CCC(C)CC(C)CCCCCCCCC(=O)NC1CC(O)C(NCCN)NC(=O)C2C(O)CCN2C(=O)C(C(O)CCN)NC(=O)C(C(O)C(O)c2ccc(O)cc2)NC(=O)C2CC(O)CN2C(=O)C(C(C)O)NC1=O (stereo not drawn),NF-kB SEAP reporter activity,[2]; [11],0.901
same,NF-kB SEAP reporter activity,[2]; [12],0.866
CCC(C)CC(C)CCCCCCCCC(=O)NC1CC(O)C(NCCN)NC(=O)C2C(O)CCN2C(=O)C(C(O)CCN)NC(=O)C(C(O)C(O)c2ccc(O)cc2)NC(=O)C2CC(O)CN2C(=O)C(C(C)O)NC1=O (stereo not drawn) (library stock concentration (final ~1000-fold dilution): 10 mM water),NF-kB SEAP reporter activity,[1]; agonist: LPS (TLR4) 0.1 ug/mL,1.29
same,NF-kB SEAP reporter activity,[1]; [4],1.08
same,NF-kB SEAP reporter activity,[1]; [5],1.09
same,NF-kB SEAP reporter activity,[1]; [6],0.968
CCCCCOc1ccc(-c2cc(-c3ccc(C(=O)NC4CC(O)C(O)NC(=O)C5C(O)C(C)CN5C(=O)C(C(O)CC(N)=O)NC(=O)C(C(O)C(O)c5ccc(O)c(OS(=O)(=O)O)c5)NC(=O)C5CC(O)CN5C(=O)C(C(C)O)NC4=O)cc3)no2)cc1 (stereo not drawn),NF-kB SEAP reporter activity,[2]; [11],0.949
same,NF-kB SEAP reporter activity,[2]; [12],1.14
Cn1ncc(Cl)c1-c1cc(C(=O)NC(CN)Cc2ccc(F)c(F)c2)oc1Cl (stereo not drawn) (library stock concentration (final ~1000-fold dilution): 10 mM),NF-kB SEAP reporter activity,[1]; agonist: LPS (TLR4) 0.1 ug/mL,1.03
same,NF-kB SEAP reporter activity,[1]; [4],2.35
same,NF-kB SEAP reporter activity,[1]; [5],1.07
same,NF-kB SEAP reporter activity,[1]; [6],1.44
Cn1ncc(Cl)c1-c1cc(C(=O)NC(CN)Cc2ccc(F)c(F)c2)oc1Cl (stereo not drawn),NF-kB SEAP reporter activity,[2]; [7],1.61
same,NF-kB SEAP reporter activity,[2]; [8],1.61
CCOC(=O)C(CCc1ccccc1)NC(C)C(=O)N1Cc2ccccc2CC1C(=O)O.Cl (stereo not drawn) (library stock concentration (final ~1000-fold dilution): 10 mM),NF-kB SEAP reporter activity,[1]; agonist: LPS (TLR4) 0.1 ug/mL,0.94
same,NF-kB SEAP reporter activity,[1]; [4],1.07
same,NF-kB SEAP reporter activity,[1]; [5],1.26
same,NF-kB SEAP reporter activity,[1]; [6],1.05
CCOC(=O)C(CCc1ccccc1)NC(C)C(=O)N1Cc2ccccc2CC1C(=O)O.Cl (stereo not drawn),NF-kB SEAP reporter activity,[2]; [7],1.02
same,NF-kB SEAP reporter activity,[2]; [8],1.03
